{"source": "PubChem BioAssay (NCATS)", "note": "Several values for one entry are separate records, joined by “and”; a condition that tells them apart may be missing. Equal values may be shown once. Inconclusive results are not listed. Activity calls are given as the source filed them. The call rests on the fitted dose curve; in most records, active means well fitted cell-killing curve with a large enough effect; inconclusive means small, poorly fitted or top-dose-only effect, or effect the other way; inactive means no such curve, though single readings can be large or run the other way."}
{"experiment": "Viability qHTS for spleen associated tyrosine kinase inhibitor (SYKi) drug resistant MV4-11 cells (AID 1963824); further: nearly all actives have a fitted effect of over 35% in size; further: potency means the concentration at half of the fitted maximal effect", "settings": "SYKi-resistant MV4-11 viability, CellTiter-Glo, 72 h; series mostly up to 45 µM; viability, % of control: at the top concentration", "how_it_was_run": "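CellTiter-Glo luminescence, read 10 min after reagent addition, reports viability after a 72 hr compound exposure. Cells are an MV4-11 line made resistant to SYK inhibition, seeded at 500 per well onto compound-containing plates.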"}
{"compound": "CC1OC2O[C@H]3[C@@H](OCC(O)[C@H]3O)OC(=O)C34CCC(C)(C)CC3C3=CCC5C6(C)CC(O)C(OC7OC(CO)C(O)C(O)C7O[C@@H]7OC[C@H](OC(=O)CC(C)(O)CC(=O)OC1C(OC1OCC(O)C(O)C1O)C2O)[C@@H](O)[C@H]7O)C(C)(CO)C6CCC5(C)C3(C)CC4", "note": "(stereo not given in full)", "Potency": "7.09 µM (active)"}
{"compound": "CC1CC(O)C2(OC1=O)OC1C(O)C3C4CCC5CC(OC6OC(CO)C(O)C(O)C6OC6OC(C)C(O)C(O)C6O)CCC5(C)C4CCC3(C)C1C2C", "note": "(stereo not given)", "viability, % of control": "80.7% [at 17.3 µM] (inactive)"}
{"compound": "C/C=C(\\C)C(=O)O[C@H]1C=CC(=O)O[C@H]1/C=C/[C@@H](O)[C@H](C)O", "Potency": "3.66 µM (active)"}
{"compound": "O=C(Nc1cccc(Nc2cc(Nc3cccc(C(F)(F)F)c3)ncn2)c1)C1CC1", "Potency": "0.259 µM (active)"}
{"compound": "COc1c2c(c(C)c3c1C(=O)OC3)OC1(C)CC(O)C34OC(OC)(OC3(C)C)C(O)CC4(C)C1C2", "note": "(stereo not given)", "viability, % of control": "90.7% [at 17.3 µM] (inactive)"}
{"compound": "CN1CCN(C2=Nc3ccccc3Nc3ccc(OS(=O)(=O)C(F)(F)F)cc32)CC1", "Potency": "20.6 µM (active)"}
{"compound": "Cc1cnc(-c2ccccc2C(C)C)nc1NCc1ccc(-n2ccnn2)cc1", "Potency": "16.4 µM (active) and 14.8 µM (active)"}
{"compound": "CCCCC(=O)O[C@]1(C(=O)CO)CC[C@H]2[C@@H]3CCC4=CC(=O)CC[C@]4(C)[C@H]3[C@@H](O)C[C@@]21C", "viability, % of control": "81.5% (inactive)"}
{"compound": "CC(=O)O[C@@H]1CC[C@@]2(C)C(CC[C@]3(C)C2[C@H](O)C=C2[C@H]4[C@@H](C)[C@H](C)CC[C@]4(C)CC[C@]23C)[C@@]1(C)C(=O)O", "note": "(stereo not given in full)", "Potency": "7.09 µM (active)"}
{"compound": "C=C1C(=C/C=C2\\CCC[C@]3(C)[C@@H]([C@H](C)/C=C/[C@@H](O)C4CC4)CC[C@@H]23)C[C@@H](O)C[C@@H]1O", "Potency": "0.188 µM (active)"}
{"compound": "C=C1C(=O)O[C@H]2C3=C(C)CCC[C@]3(C)C(=O)C[C@@H]12", "Potency": "0.92 µM (active)"}
{"compound": "CCC(C)C(=O)OC1CC(O)C23C4OCC5(C(O)CC2C1(C)C(O)O4)C3C(=O)C(O)C1(C)C(O)(c2ccoc2)CC2OC251", "note": "(stereo not given)", "Potency": "0.432 µM (active)"}
{"compound": "CN1CCC[C@@H]1CCO[C@](C)(c1ccccc1)c1ccc(Cl)cc1", "Potency": "18.8 µM (active)"}
{"compound": "COc1ccc(Cl)cc1[C@@]1(F)C(=O)Nc2cc(C(F)(F)F)ccc21", "Potency": "6.51 µM (active)"}
{"compound": "O=C1NC(=NCc2cccs2)S/C1=C/c1ccc2ncccc2c1", "Potency": "1.84 µM (active)"}
{"compound": "O=C1OC2(c3ccc(O)cc3Oc3cc(O)ccc32)c2ccccc21", "viability, % of control": "57.2% (inactive)"}
{"compound": "CC[C@@H](C)[C@@H]1OC2(C=C[C@H]1C)C[C@@H]1C[C@H](C/C=C(\\C)[C@H](O[C@H]3C[C@H](OC)[C@H](O[C@H]4C[C@H](OC)[C@H](NC(C)=O)[C@H](C)O4)[C@H](C)O3)[C@H](C)/C=C/C=C3\\CO[C@H]4[C@H](O)C(C)=C[C@@H](C(=O)O1)[C@@]34O)O2", "note": "(stereo not given in full)", "Potency": "2.27 µM (active)"}
{"compound": "OCC(O)CCO/N=C1/C(c2c(O)[nH]c3ccccc23)=Nc2ccccc21", "note": "(stereo not given)", "Potency": "0.0517 µM (active)"}
{"compound": "COc1c(C(C)C)c(O)c(O)c2c1C(OC)[C@H]1OC(=O)[C@@]23CCCC(C)(C)[C@H]13", "note": "(stereo not given in full)", "Potency": "14.3 µM (active)"}
{"compound": "CC(=O)OC1CC2C(C)(C)C(=O)C=CC2(C)C2CC(=O)C3=C(CCC3C3=CC(O)OC3=O)C12C", "note": "(stereo not given)", "Potency": "11.2 µM (active)"}
{"compound": "CC(Oc1ccc2[nH]nc(/C=C/c3cnn(CCO)c3)c2c1)c1c(Cl)cncc1Cl", "note": "(stereo not given)", "Potency": "0.0116 µM (active)"}
{"compound": "C/C=C/C=C/C(=O)O[C@@H]1C=C2COC(=O)[C@]2(O)[C@@]2(C)CCCC(C)(C)[C@H]12", "Potency": "16.1 µM (active)"}
{"compound": "O=C(O)Cc1cn([C@@H]2OC[C@@H](O[C@@H]3O[C@H](CO)[C@@H](O)[C@H](O)[C@H]3O)[C@H](O)[C@H]2O[C@@H]2O[C@H](CO)[C@@H](O)[C@H](O)[C@H]2O)c2ccccc12", "viability, % of control": "90.6% [at 17.3 µM] (inactive)"}
{"compound": "CC(=O)OC1C(C)C2C(OC3OC(CO)C(O)C(O)C3O)OC=C(C(=O)O)C2C1OC(=O)c1ccccc1", "note": "(stereo not given)", "viability, % of control": "110% [at 17.3 µM] (inactive)"}
{"compound": "CN(C)c1ccc2c(c1)OC(N)=C(C#N)C2c1cccc(C(F)(F)F)c1", "note": "(stereo not given)", "Potency": "0.184 µM (active)"}
{"compound": "C[C@H]1[C@H](/C=C/c2ccc(-c3ccccc3C#N)cn2)[C@@H]2[C@@H](C)OC(=O)[C@@H]2C[C@@H]1C", "Potency": "7.31 µM (active)"}
{"compound": "CNc1cc2[nH]c(=O)n(-c3ccc(NC(=O)NS(=O)(=O)c4ccc(Cl)s4)cc3)c(=O)c2cc1F", "viability, % of control": "83.1% (inactive)"}
{"compound": "C=C1[C@H](OC(C)=O)[C@H]2[C@@H](OC(=O)c3ccccc3)[C@@H](C)C[C@]2(O)[C@@H](OC(C)=O)[C@H](C)/C=C/C(C)(C)C(=O)[C@H](OC(C)=O)[C@H]1OC(C)=O", "viability, % of control": "74.4% [at 17.3 µM] (inactive)"}
{"compound": "O=c1cc(-c2ccccc2)oc2ccc(O)cc12", "Potency": "14.6 µM (active)"}
{"compound": "COc1cc2ncnc(Nc3ccc(F)c(Cl)c3)c2cc1O", "Potency": "9.2 µM (active)"}
{"compound": "Cc1cc(OCCCS(C)(=O)=O)cc(C)c1-c1cccc(COc2ccc(C3=CC(=O)NS3=O)cc2)c1", "note": "(stereo not given)", "Potency": "5.17 µM (active)"}
{"compound": "O=C(O)c1ccc2c3c1cccc3c(=O)n1c3ccccc3nc21", "viability, % of control": "79.9% (inactive)"}
{"compound": "Cc1ccc(-n2nc(C(C)(C)C)cc2NC(=O)Nc2cc(COc3cccnc3)[nH]n2)cc1", "Potency": "0.146 µM (active)"}
{"compound": "CC1CCCC(SCC(O)C(=O)O)CC(=O)c2c(O)cc(O)cc2CC(=O)O1", "note": "(stereo not given)", "Potency": "2.24 µM (active)"}
{"compound": "CCOC(=O)c1sc(NC(=O)[C@H](C(C)C)n2c(=O)[nH]c3ccccc3c2=O)nc1C", "Potency": "16.4 µM (active)"}
{"compound": "Cc1ccc(CNc2ncnc3ccc(-c4ccc(CO)o4)cc23)o1", "Potency": "5.17 µM (active)"}
{"compound": "CC1OC2OC3C(OCC(O)C3O)OC(=O)C34CCC(C)(C)CC3C3=CCC5C6(C)CC(O)C(OC7OC(CO)C(O)C(O)C7OC7OCC(OC(=O)CC(C)(O)CC(=O)OC1C(OC1OCC(O)C(O)C1O)C2O)C(O)C7O)C(C)(CO)C6CCC5(C)C3(C)CC4O", "note": "(stereo not given)", "Potency": "1.78 µM (active)"}
{"compound": "CC(=O)c1ccc2c(c1)N(CCCN(C)C)c1ccccc1S2", "Potency": "11.9 µM (active)"}
{"compound": "COC1C2=C(COC2=O)C2(C)CCCC(C)(CO)C2C1OC(=O)c1ccccc1", "note": "(stereo not given)", "viability, % of control": "74.6% [at 17.3 µM] (inactive)"}
{"compound": "COc1cc(/C=C/C(=O)OC2[C@H](O)CC(O)(C(=O)O)C[C@H]2O)ccc1O", "note": "(stereo not given in full)", "viability, % of control": "97.3% (inactive)"}
